Screening data: PubChem BioAssay, The Scripps Research Institute Molecular Screening Center
The list is not random: actives were taken first. Their share in the collection is about 3.4%.
MITF inh – human MITF inhibition, primary screen | O75030 | AlphaScreen MITF homodimerization, bead proximity signal | inhibition, % at 2.6 µM | 650,000 tested, 0.91% active | AID 1259374; in the data active = inhibition above about 50%
TEAD-YAP inh – TEAD-YAP interaction inhibition; HEK-TIYL cells, TEAD-Gal4/YAP UAS-luciferase luminescence; inhibition, % at 9.12 µM; 640,000 tested, 1.4% active; in the data active = inhibition above about 32%
GPR151 ag – human GPR151 activation. PathHunter beta-arrestin GPR151 cells, luminescence. 650,000 tested, 1% active. activation, % at 11.2 µM. Q8TDV0; in the data active = activation above about 4.9%
Target sequence (Q8TDV0 whole entry, looked up): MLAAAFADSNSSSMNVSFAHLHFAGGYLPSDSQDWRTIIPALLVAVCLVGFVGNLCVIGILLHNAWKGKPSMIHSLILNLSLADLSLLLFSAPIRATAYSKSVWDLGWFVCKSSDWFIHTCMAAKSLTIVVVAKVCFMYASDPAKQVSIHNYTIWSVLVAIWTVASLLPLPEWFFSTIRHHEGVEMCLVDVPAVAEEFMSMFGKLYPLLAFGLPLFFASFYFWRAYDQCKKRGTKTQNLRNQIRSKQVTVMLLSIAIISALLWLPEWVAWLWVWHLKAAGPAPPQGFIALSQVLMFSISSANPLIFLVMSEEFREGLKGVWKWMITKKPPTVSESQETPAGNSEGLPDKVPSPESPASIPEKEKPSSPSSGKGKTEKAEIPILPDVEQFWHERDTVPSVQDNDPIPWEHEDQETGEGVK
FBW7 act – human FBW7 E3 ligase activation, primary screen | Q969H0 | AlphaScreen FBW7–phospho-cyclin E peptide binding, activator screen | normalized activity (activation), % at 26.1 µM | 650,000 tested, 0.13% active; in the data active = normalized activity above about 1.9%;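 also: purified mutant Fbw7 with reduced substrate affinity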
Numbers stand for hits; n = inactive.

SMILES	MITF inh	TEAD-YAP inh	GPR151 ag	FBW7 act
COc1ccc(/C=C2\SC(=O)N(CC(=O)Nc3ccc(C)cc3)C2=O)cc1OC	n	n	n	n
CC1(C)c2ssc(=S)c2-c2ccccc2N1C(=O)C1CC1	n	n	n	n
COc1ccc(C(Nc2cc(C)ccn2)c2ccc3cccnc3c2O)cc1OC (stereo not given)	n	61	n	n
CC1=C(C(=O)OC(C)C)C(c2ccsc2)C2=C(CC(c3cccs3)CC2=O)N1 (stereo not given)	n	67	n	n
Cc1cc(C)c(N(C(=O)CCl)C(=O)C2CCCN2C(=O)CCl)c(C)c1 (stereo not given)	n	32	n	n
COc1cccc2c(SCC(=O)Nc3ccc4c(c3)OCCO4)nccc12	n	51	n	n
CCOc1ccccc1-n1c(N)c(C(=O)Nc2ccc(C)cc2)sc1=S	n	n	n	n
Cc1nn2c(SCC(=O)NC3CCCCC3)nnc2[nH]c1=O	n	n	n	n
COCCn1c(Cc2ccccc2)nnc1SCC(=O)NC(C)(C)C	n	58.9	n	n
O=C(Oc1ccc(-c2ccccc2)cc1)c1cccc2c1NC(C(=O)O)C1CC=CC21 (stereo not given)	51	n	n	n
COc1ccc(-c2nc(-c3ccccc3)c(-c3ccc(O)cc3)[nH]2)c(OC)c1	n	n	n	n
O=C(Nc1nc(-c2ccccc2)cs1)c1cc([N+](=O)[O-])ccc1Br	n	n	n	n
CCc1c(C)nc(NC2CCN(C(=O)C3(c4ccc(OC)cc4)CC3)CC2)[nH]c1=O	n	n	n	n
Cc1nc(CSc2ccc(-c3cccnc3)nn2)cs1	n	n	n	n
CCC1C(=O)NCCN1Cc1ccc2c(c1)CN(Cc1ccc(Cl)cc1)CCO2 (stereo not given)	n	n	n	n
Cn1cccc1/C=N/NC(=O)c1nc(N)n[nH]1	n	n	n	n
O=C(Cc1ccc(N2CCC(NCCn3ccnc3)CC2)cc1)N1CCCC1	n	n	n	n
CCOC(=O)c1[nH]ncc1CN1CCN(Cc2ccc(OC)cc2F)C(CCO)C1 (stereo not given)	n	n	n	n
CC1=C(C(=O)OCCOc2ccccc2)C(c2ccccc2OCc2ccccc2)NC(=O)N1C (stereo not given)	n	n	n	n
CCc1ccc(NC(=O)CSc2nnc(-c3ccc(N)cc3)n2C)cc1	n	n	n	n
CCc1ccc(N/C(=N\c2nc(C)cc(C)n2)NC(=O)Nc2ccc(Cl)c(Cl)c2)cc1	n	n	n	n
Cc1c(C(=O)NCc2cccnc2)sc2ncnc(N3CCN(c4ccccn4)CC3)c12	n	35	n	n
O=C(O)c1cccc(N/N=C/c2ccccn2)c1	n	n	n	n
COc1cc(C(=O)Nc2cccc(C(=O)Nc3cccc4ccccc34)c2)cc(OC)c1OC	n	64.0	n	n
COc1cc(C(=O)Nc2cc(C(F)(F)F)ccc2N2CCOCC2)cc(OC)c1OC	n	n	n	n
SMILES	MITF inh	TEAD-YAP inh	GPR151 ag	FBW7 act
O=C(c1ccc(NCCc2ccc(Cl)cc2)c([N+](=O)[O-])c1)N1CC2CC(C1)c1cccc(=O)n1C2 (stereo not given)	n	n	n	n
O=C(c1cccc(F)c1F)N1CCCCC1	n	n	n	n
COc1ccc(OC)c(/C=C2/SC(=Nc3ccc(C)cc3)NC2=O)c1	n	51	n	n
CCOC(=O)C1=C(C)NC(=S)NC1c1ccc(N(CC)CC)cc1 (stereo not given)	n	n	n	n
CCc1ccc(OCC(=O)Nc2nccs2)cc1	n	86	n	n
CC(C(=O)Nc1ccccn1)N1Cc2ccccc2C1=O (stereo not given)	n	48	n	n
CCN(CC)C(=O)C1CCCN(c2nc(Nc3ccccc3)c3ncn(-c4ccsc4)c3n2)C1 (stereo not given)	n	33	n	n
CCC(=O)NC(c1ccccc1Cl)c1ccc2cccnc2c1O (stereo not given)	n	89	n	n
COc1ccc2c(c1)CC(C(=O)Nc1ccc(-c3cn[nH]c3C)cc1SCCN1CCCC1)CO2 (stereo not given)	n	n	n	n
COC(CNS(=O)(=O)c1ccc(Oc2ccc(S(=O)(=O)NCC(OC)OC)cc2)cc1)OC	n	48.6	n	n
CCOC(=O)/C(C#N)=N\Nc1ccccc1OC	n	n	n	n
O=C(Nc1nc(-c2ccc3ccccc3c2)cs1)c1cc([N+](=O)[O-])ccc1Cl	n	37	n	n
COc1cccc(-c2cc(C(=O)N3CCN(Cc4ccccc4)CC3)on2)c1	n	n	n	n
O=C(N/N=C\C(Br)=C\c1ccccc1)c1ccccn1	n	n	n	n
COc1ccc(-c2nc(C(N)=O)c3[nH]c(=O)n(-c4ccc(C)cc4)c3n2)cc1O	n	67.2	n	n
CCc1ccc(OCCNC(=O)c2ccco2)cc1	n	n	n	n
O=C(NCCn1cc(SCC(=O)N2CCCCCC2)c2ccccc21)c1c(F)cccc1F	n	34	n	n
Oc1c(C(Nc2cccnc2)c2ccsc2)ccc2cccnc12 (stereo not given)	n	50	n	n
CCOc1ccc(CC(=O)NCc2ccccc2)cc1	n	37	n	n
COC(=O)c1ccc(CN2CCC(N3CCN(Cc4ccccn4)CC3)CCC2=O)cc1 (stereo not given)	n	n	n	n
O=[N+]([O-])c1nn(-c2ccc(Cl)cc2)n(O)c1=Nc1ccccc1	n	62	n	n
O=C1CCCN1CCCNc1nc(Nc2ccncn2)nc2c1ncn2-c1ccccc1	n	38	n	n
Cc1ccc(C(NC(=O)C(C)C)c2ccc3cccnc3c2O)cc1 (stereo not given)	n	85.6	n	n
Cc1ccccc1NC(=O)NC12CC3CC(CC(C3)C1)C2	n	n	n	n
COc1ccc(/C=N/Nc2ncnc3nc[nH]c23)cc1	n	58	n	n
SMILES	MITF inh	TEAD-YAP inh	GPR151 ag	FBW7 act
COc1ccccc1N1C(=O)NC(=O)/C(=C\c2ccc(O)c(O)c2)C1=O	56	n	n	n
Cc1ccc(N2CCN(c3cc(C)nc4ncnn34)CC2)c(C)c1	n	n	n	n
C=CCNC(=S)N/N=C/c1ccc(C(F)(F)F)cc1	n	43.5	n	n
CCCC(=O)Nc1ccccc1NC(=O)c1ccccc1Br	n	n	n	n
COc1cccc(/C(C)=N/NC(=O)c2cc(-c3cccnc3)nc3ccccc23)c1	n	n	n	n
Cc1ccc(C(=O)NC(=S)Nc2cccc(C(=O)O)c2)cc1	n	75	n	n
O=C(c1cccnc1)N(CC1CC1)C1CCN(CCc2cccs2)CC1	n	n	n	n
CCc1cc2c(=O)c(-c3ccc4c(c3)OCCO4)coc2cc1OCC(=O)O	n	87	n	n
CN(C)CCNC(=O)c1cc2c(Cl)nc3ccccc3c2s1	n	55	n	n
CCc1nnc2sc(-c3ccc(NC(=O)COc4ccc(OC)cc4)cc3)nn12	n	n	n	n
COc1cc(C2CC(=O)c3c([nH]c(C(=O)OCCOC(C)C)c3C)C2)cc(OC)c1OC (stereo not given)	n	66	n	n
CCCC(=O)N1CCN(c2ccc(N)cc2Cl)CC1	n	n	n	n
CCS(=O)(=O)N1CCN(Cc2ccc(OC)c(OCc3ccccc3)c2)CC1	n	n	n	n
COc1ccc(C(=O)Nc2nc3c(s2)CCCC3)c(OC)c1	n	94.8	n	n
CN(C)c1ccc(/C=C(\C#N)c2ccccn2)cc1	n	90.6	n	n
COc1c(C)cnc2c1c(=O)n(Cc1cccnc1)c(=O)n2C	n	n	n	n
C=CCNS(=O)(=O)c1cccc(C(C)=O)c1	n	n	n	n
CCCNC(=O)CCC(=O)Nc1ncc(-c2ccc(C)cc2)n1C	n	93	n	n
CCOc1ccc2ccccc2c1/C=N/NC(N)=S	n	40.3	n	n
O=C(NC1CC1)c1ccc(-c2cnc3c(NC4CCC(O)CC4)nccn23)cc1 (stereo not given)	n	51	n	n
CCN1/C(=C/c2ccc3ccc(C)cc3[n+]2C)Sc2ccccc21	n	90	n	n
C/C(=N/Nc1nc2c(c(=O)n(C)c(=O)n2C)n1Cc1ccccc1)c1ccccc1O	n	n	n	n
